Source: PubChem BioAssay AID1159580 (chemical genetic matrix, 2015)
Hit rate of the full screen: of about 5,500 compounds, about 2,000 (36%) were called active. About 18% were inconclusive and are not listed. Rule as the data show it: active = normalized growth mostly below about 0.91 (no sharp cut-off); inconclusive = no clear call, values can overlap the other calls; inactive = mostly above about 0.92. The list shows a part of the results.

Test: chemical genetic growth profiling, strain panel (AID 1159580);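 also: tested at 20 µM; growth read once vehicle control cultures reached saturation at 30 °C; 1 = growth at the plate median or of vehicle wells; lower values mean less growth of the strain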
Conditions: growth OD

Measured: normalized growth

C[C@H]1C(=O)O[C@@H]2CCN3CC=C(COC(=O)[C@](C)(O)[C@]1(C)O)[C@H]23
inactive: S. cerevisiae deletion strains, locus YKL068W, active compounds read low 0.992 | S. cerevisiae deletion strains, locus YKL085W, strain MDH1 (second series), active compounds read low 1.04 | S. cerevisiae deletion strains, locus YKL085W, strain MDH1, active compounds read low 1.04 | S. cerevisiae deletion strains, locus YKL160W, strain elf1, active compounds read low 0.991 | S. cerevisiae deletion strains, locus YKL190W, strain CNB1, active compounds read low 1 | S. cerevisiae deletion strains, locus YKR001C, strain vps1, active compounds read low 0.986 | S. cerevisiae deletion strains, locus YKR026C, strain gcn3, active compounds read low 0.986 | S. cerevisiae deletion strains, locus YKR091W, strain srl3, active compounds read low 0.975 | S. cerevisiae deletion strains, locus YLL001W, strain dnm1, active compounds read low 0.976 | S. cerevisiae deletion strains, locus YLL026W, active compounds read low 0.99 | S. cerevisiae deletion strains, locus YLL041C, strain sdh2, active compounds read low 0.993 | S. cerevisiae deletion strains, locus YLR027C, strain aat2, active compounds read low 0.993 | S. cerevisiae deletion strains, locus YLR039C, strain RIC1, active compounds read low 0.989 | S. cerevisiae deletion strains, locus YLR058C, strain SHM2, active compounds read low 0.99 | S. cerevisiae deletion strains, locus YLR102C, strain apc9, active compounds read low 0.988 | S. cerevisiae deletion strains, locus YLR113W, strain HOG1, active compounds read low 1.01 | S. cerevisiae deletion strains, locus YLR221C, strain rsa3, active compounds read low 1.01 | S. cerevisiae deletion strains, locus YLR258W, strain gsy2, active compounds read low 0.992 | S. cerevisiae deletion strains, locus YLR262C, strain YPT6 (second series), active compounds read low 0.976 | S. cerevisiae deletion strains, locus YLR262C, strain YPT6, active compounds read low 1.02 | S. cerevisiae deletion strains, locus YLR268W, strain sec22, active compounds read low 0.988 | S. cerevisiae deletion strains, locus YLR320W, strain mms22, active compounds read low 0.997 | S. cerevisiae deletion strains, locus YLR330W, strain CHS5, active compounds read low 0.992 | S. cerevisiae deletion strains, locus YLR342W, strain FKS1 (second series), active compounds read low 0.976 | S. cerevisiae deletion strains, locus YLR342W, strain FKS1, active compounds read low 0.997 | S. cerevisiae deletion strains, locus YLR357W, strain rsc2, active compounds read low 0.979 | S. cerevisiae deletion strains, locus YLR370C, strain arc18, active compounds read low 0.986 | S. cerevisiae deletion strains, locus YLR371W, strain rom2, active compounds read low 0.984 | S. cerevisiae deletion strains, locus YLR384C, strain iki3, active compounds read low 0.987 | S. cerevisiae deletion strains, locus YLR418C, strain cdc73, active compounds read low 0.985 | S. cerevisiae deletion strains, locus YML016C, strain PPZ1, active compounds read low 0.987 | S. cerevisiae deletion strains, locus YML032C, strain rad52, active compounds read low 0.993 | S. cerevisiae deletion strains, locus YML120C, strain ndi1, active compounds read low 0.988 | S. cerevisiae deletion strains, locus YML124C, strain tub3, active compounds read low 0.987 | S. cerevisiae deletion strains, locus YMR058W, strain fet3, active compounds read low 0.997 | S. cerevisiae deletion strains, locus YMR078C, strain ctf18, active compounds read low 0.983 | S. cerevisiae deletion strains, locus YMR125W, strain sto1, active compounds read low 0.987 | S. cerevisiae deletion strains, locus YMR129W, active compounds read low 0.998 | S. cerevisiae deletion strains, locus YMR205C, strain PFK2, active compounds read low 0.986 | S. cerevisiae deletion strains, locus YMR223W, strain ubp8, active compounds read low 0.991 | S. cerevisiae deletion strains, locus YMR231W, strain pep5, active compounds read low 0.998 | S. cerevisiae deletion strains, locus YMR263W, strain SAP30, active compounds read low 1 | S. cerevisiae deletion strains, locus YMR307W, strain GAS1, active compounds read low 0.983 | S. cerevisiae deletion strains, locus YNL067W, strain RPL9B, active compounds read low 1.02 | S. cerevisiae deletion strains, locus YNL071W, strain lat1, active compounds read low 0.991 | S. cerevisiae deletion strains, locus YNL128W, strain TEP1, active compounds read low 0.98 | S. cerevisiae deletion strains, locus YNL153C, strain GIM3, active compounds read low 1.02 | S. cerevisiae deletion strains, locus YNL183C, strain NPR1, active compounds read low 0.969 | S. cerevisiae deletion strains, locus YNL209W, strain ssb2, active compounds read low 0.994 | S. cerevisiae deletion strains, locus YNL233W, strain BNI4, active compounds read low 0.995 | S. cerevisiae deletion strains, locus YNL248C, strain rpa49, active compounds read low 0.995 | S. cerevisiae deletion strains, locus YNL250W, strain rad50, active compounds read low 0.978 | S. cerevisiae deletion strains, locus YNL271C, strain bni1, active compounds read low 0.985 | S. cerevisiae deletion strains, locus YNL298W, strain CLA4, active compounds read low 0.987 | S. cerevisiae deletion strains, locus YNL307C, strain MCK1, active compounds read low 0.991 | S. cerevisiae deletion strains, locus YNL322C, strain KRE1 (second series), active compounds read low 0.982 | S. cerevisiae deletion strains, locus YNL322C, strain KRE1, active compounds read low 0.993 | S. cerevisiae deletion strains, locus YNR049C, strain mso1, active compounds read low 0.989 | S. cerevisiae deletion strains, locus YNR052C, strain pop2, active compounds read low 0.987 | S. cerevisiae deletion strains, locus YOL006C, strain TOP1, active compounds read low 1.03 | S. cerevisiae deletion strains, locus YOL012C, strain htz1 0.746 | S. cerevisiae deletion strains, locus YOL147C, strain pex11, active compounds read low 0.997 | S. cerevisiae deletion strains, locus YOR001W, strain rrp6, active compounds read low 0.995 | S. cerevisiae deletion strains, locus YOR061W, strain CKA2, active compounds read low 0.989 | S. cerevisiae deletion strains, locus YOR069W, strain VPS5, active compounds read low 0.984 | S. cerevisiae deletion strains, locus YOR070C, strain gyp1, active compounds read low 0.994 | S. cerevisiae deletion strains, locus YOR080W, strain dia2, active compounds read low 0.994 | S. cerevisiae deletion strains, locus YOR083W, strain WHI5, active compounds read low 1 | S. cerevisiae deletion strains, locus YOR106W, strain vam3, active compounds read low 0.998 | S. cerevisiae deletion strains, locus YOR136W, strain idh2, active compounds read low 0.99 | S. cerevisiae deletion strains, locus YOR144C, strain elg1, active compounds read low 0.988 | S. cerevisiae deletion strains, locus YOR184W, strain ser1, active compounds read low 1.02 | S. cerevisiae deletion strains, locus YOR231W, strain MKK1, active compounds read low 0.98 | S. cerevisiae deletion strains, locus YOR265W, strain rbl2, active compounds read low 0.996 | S. cerevisiae deletion strains, locus YOR270C, strain vph1, active compounds read low 0.967 | S. cerevisiae deletion strains, locus YOR290C, strain snf2, active compounds read low 0.998 | S. cerevisiae deletion strains, locus YOR316C, strain cot1, active compounds read low 0.978 | S. cerevisiae deletion strains, locus YPL051W, strain arl3, active compounds read low 0.992 | S. cerevisiae deletion strains, locus YPL055C, strain LGE1, active compounds read low 1.06 | S. cerevisiae deletion strains, locus YPL078C, strain atp4, active compounds read low 0.993 | S. cerevisiae deletion strains, locus YPL106C, strain sse1, active compounds read low 0.98 | S. cerevisiae deletion strains, locus YPL240C, strain hsp82, active compounds read low 0.986 | S. cerevisiae deletion strains, locus YPL256C, strain CLN2, active compounds read low 0.992 | S. cerevisiae deletion strains, locus YPR119W, strain clb2, active compounds read low 0.991 | S. cerevisiae deletion strains, locus YPR141C, strain kar3, active compounds read low 0.98 | S. cerevisiae deletion strains, locus YPR163C, strain tif3, active compounds read low 0.986 | S. cerevisiae deletion strains, locus YPR167C, strain met16, active compounds read low 0.989 | S. cerevisiae deletion strains, strain wtn01, active compounds read low 0.987 | S. cerevisiae strains, strain wild type, active compounds read low 0.995
